High-throughput results from PubChem.
GLS inh: glutaminase GLS (human) inhibition | Potency, µM (top dose mostly 45.5 µM), inactives show at the highest dose activity change, negative = inhibition, hits mostly inhibitors | 0.21% of 410,000 active | O94925 | GLS enzymatic activity, qHTS titration; further: on the % scale 0 is the no-effect control and ±100 the full control effect
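hKGA; 45 mM KH2PO4 pH 8.2 + 0.02% Tween-20; cpd via pin tool; 1 mM Gln soln; GluOx/HRP/Amplex Red; RT 30 min; fluor. t0 & final.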
HP1b binding inh: HP1-beta chromodomain-methylated histone interaction inhibition | 0.56% of 390,000 active | AlphaScreen HP1-beta / biotin-H3K9me3 peptide binding | AID 540317 | Potency, µM (series often up to 114 µM), without a hit: at the highest dose activity change, negative = inhibition, actives largely listed as inhibitors; further: nearly all actives have a fitted effect of over 70% in size
Target sequence (P83916 whole entry, looked up): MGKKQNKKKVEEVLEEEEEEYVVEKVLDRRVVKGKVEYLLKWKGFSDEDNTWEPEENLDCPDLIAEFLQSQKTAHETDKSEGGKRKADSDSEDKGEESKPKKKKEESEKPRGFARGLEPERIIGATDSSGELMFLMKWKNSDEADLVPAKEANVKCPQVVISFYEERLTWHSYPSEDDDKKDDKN
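HP1-beta protein (50 nM final) preincubated 30 min at room temperature with biotinylated H3(1-18)K9me3 peptide (50 nM) in PBS pH 7.4, 0.01% Tween-20, then compound added for 30 min. AlphaScreen streptavidin donor/nickel chelate acceptor beads (10 ug/mL final), 30 min dark, luminescence read.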
G9a inh: inhibitors of human histone lysine methyltransferase G9a; Q96KQ7; G9a H3K9 monomethylation, AlphaScreen, 2 h; Potency, µM (series often up to 102 µM), inactives show top-dose activity, negative = inhibition, actives largely listed as inhibitors; 8.8% of 350,000 active; further: on the % scale 0 is the no-effect control and ±100 the full control effect; nearly all actives have a fitted effect of over 75% in size
Target sequence (Q96KQ7 913-1193 limits assumed): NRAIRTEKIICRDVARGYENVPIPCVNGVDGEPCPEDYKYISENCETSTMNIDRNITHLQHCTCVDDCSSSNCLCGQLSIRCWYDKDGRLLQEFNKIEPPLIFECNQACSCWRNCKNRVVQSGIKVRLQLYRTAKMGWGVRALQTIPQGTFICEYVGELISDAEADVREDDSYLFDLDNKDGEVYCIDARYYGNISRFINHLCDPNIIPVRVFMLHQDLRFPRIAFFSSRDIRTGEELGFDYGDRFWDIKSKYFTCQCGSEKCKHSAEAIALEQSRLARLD
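G9a (20 nM) was preincubated 15 min with compound, then reacted 2 h at room temperature with 500 nM biotin-H3K9 peptide and 20 µM SAM. Monomethyl-H3K9 detected by AlphaScreen using anti-H3K9me1 antibody.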
JMJD2A Tudor inh: JMJD2A Tudor domain (human) inhibition | O75164 | AlphaScreen JMJD2A-Tudor / H3K4me3 peptide binding | Potency, µM (top dose mostly 114 µM), for inactives: at the top dose activity change, negative = inhibition, hits mostly inhibitors | 4.4% of 390,000 active; further: on the % scale 0 is the no-effect control and ±100 the full control effect; nearly all actives have a fitted effect of over 50% in size
L3MBTL1 inh: inhibitors of human L3MBTL1 | Potency, µM (top dose mostly 57.1 µM), for the others: top-dose activity, negative = inhibition, usual class: inhibitors | Q9Y468 | AlphaScreen L3MBTL1–H3K9me1 peptide binding | 0.66% of 230,000 active; further: on the % scale 0 is the no-effect control and ±100 the full control effect; nearly all actives have a fitted effect of over 60% in size
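Displacement of a biotinylated histone H3(1-15) peptide monomethylated at Lys9 (75 nM) from L3MBTL1 (50 nM) was measured by AlphaScreen after a 30 min room-temperature compound incubation; cefsulodin titration served as intraplate control.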
BAZ2B inh: blocks human BAZ2B; Potency, µM (titrated, usually from 114 µM), for the others: at the top dose activity change, negative = inhibition, most hits filed as inhibitors; 4.4% of 360,000 active; AlphaScreen BAZ2B-H3K14Ac peptide displacement; Q9UIF8; further: on the % scale 0 is the no-effect control and ±100 the full control effect; nearly all actives have a fitted effect of over 60% in size
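Multi-concentration screen (max 110 uM) measuring displacement of acetylated histone H3 peptide from BAZ2B by AlphaScreen, using 50 nM protein, 50 nM peptide and 10 ug/mL streptavidin donor plus Ni-chelate acceptor beads.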
Numbers without * were called inactive; u = inconclusive; x = no result shown; [ ] = another dose, or the depositor's remark. Sampled rows, rich in hits. Any-hit rate of the full collection: about 10%. The call rests on the fitted dose curve; in most records, active means well fitted curve in the direction sought with a large enough effect; inconclusive means small, poorly fitted or top-dose-only effect, or another doubt; inactive means no such curve, though single readings can be large; an effect the other way counts as inactive or inconclusive. Potency means the concentration at half of the fitted maximal effect.

SMILES	GLS inh	HP1b binding inh	G9a inh	JMJD2A Tudor inh	L3MBTL1 inh	BAZ2B inh
Cc1ccccc1NC(=O)CN(C)S(=O)(=O)c1cccc2nsnc12	-9%	-8%	8%[59 µM]	-12%	x	6%
CCS(=O)(=O)c1ncc(N(Cc2ccco2)Cc2sccc2C)c(C(=O)Nc2cc(C)ccc2C)n1	-2%	50%	-1%[59 µM]	-20%	x	u
COc1ccc(C2CC(=O)C(C(c3ccc(O)cc3)C3C(=O)CC(c4ccc(OC)cc4)CC3=O)C(=O)C2)cc1 (stereo not given)	x	x	25µM*	x	-10%	-36%
CCOC(=O)c1sc(N2C(=O)C(O)=C(C(=O)c3ccc(C)o3)C2c2cccc([N+](=O)[O-])c2)nc1C (stereo not given)	-1%	6%	45µM*	u	x	u
CCOC(=O)/C=C1\SCC(=O)N1CC(=O)NC(C)c1ccccc1 (stereo not given)	-1%	36%	20%[59 µM]	-4%	6%	0%
CC(C)(C)C(=O)OCc1cn(-c2ccc(Cl)cc2)nn1	3%	44%	u	5%	7%	1%
CC1=NN(c2ccccc2)C(=O)/C1=C/c1ccc(-c2ccc(C)c(C(=O)O)c2)o1	-2%	u	x	40µM*	x	x
CC1(C(=O)NC(=S)N(CCC#N)c2ccccc2)CC1(Cl)Cl (stereo not given)	38%	-1%	28µM*	u	x	-37%
O=C(NC(=S)N1CCN(Cc2ccc3c(c2)OCO3)CC1)c1cccc(Br)c1	1%	-10%	9%[59 µM]	u	u	25µM*
CN(CC(=O)Nc1n[nH]c(=S)s1)S(=O)(=O)c1cccc2cccnc12	u	u	1.6µM*	3.5µM*	x	u
CCC(=O)N1c2ccc(S(=O)(=O)N3CCCCCC3)cc2CC1C (stereo not given)	1%	20%	5%[59 µM]	-11%	x	x
Cc1ccc(NC(=O)/C(C#N)=C/c2ccc(-c3ccc(Cl)c(C(=O)O)c3)o2)cc1C	-3%	-8%	-51%[59 µM]	-20%	x	-27%
CN(C)C(=O)N1CCC(C(=O)NCC2CCCO2)CC1 (stereo not given)	2%	35%	20%[59 µM]	-12%	-10%	-4%
CN(CC(=O)Nc1ccc(Cl)c(C(F)(F)F)c1)C(=O)c1ccc2c(c1)OCCO2	4%	28%	3%	-8%	-5%	10%
CSc1ccccc1C(=O)N1CCN(c2ccc(F)cc2)CC1	2%	12%	-14%	-12%	x	-2%
COC1(OC)N=C(N)C2(C#N)C(c3ccc(F)cc3)C12C#N (stereo not given)	-9%	11%	25%[12.7 µM]	-28%	6%	-33%
CC(C)(C)c1ccc(OCCNCc2ccccc2)cc1	2%	u	45µM*	2.2µM*	9%	-8%
CCCCCNC(=O)c1ccc(NS(=O)(=O)c2ccc3[nH]c(=O)[nH]c3c2)cc1	0%	7%	32µM*	u	x	-28%
O=C(COc1ccc(C(=S)N2CCOCC2)cc1Cl)Nc1ccccc1Cl	4%	-24%	7.1µM*	2%	x	3%
CC(=O)N(c1ccc(Cl)cc1)C1SC(=O)N(c2ccccc2)C1=O (stereo not given)	x	34%	x	-13%	x	x
CCOc1ccccc1NC(=O)N1CCC2(CC1)Oc1ccccc1C(=O)N2Cc1ccccc1F	-11%	17%	-23%[59 µM]	-18%	x	-16%
C=CCNCCCOc1ccc(C)cc1Br	-1%	31%	0%[59 µM]	7%	5%	13%
O=C(CCSCCC(=O)NCc1ccco1)NCc1ccco1	-27%	u	u	20µM*	u	56µM*
N#CCCn1c(=O)c(-c2ccc(F)cc2)nc2cnc(Oc3ccccc3)nc21	x	x	5%[12.7 µM]	x	x	x
CCCOc1ccc(/C=C2/C(=O)ON=C2C)cc1OCC	4%	26%	45µM*	-8%	x	-8%
SMILES	GLS inh	HP1b binding inh	G9a inh	JMJD2A Tudor inh	L3MBTL1 inh	BAZ2B inh
COc1cccc(N2CCN(C(=O)c3cc(-c4ccc(F)cc4)[nH]c3C)CC2)c1	-4%	u	u	u	x	-36%
COc1ccc(NC(=O)CN2C(=O)NC3(CC(C)CC(C)(C)C3)C2=O)cc1S(=O)(=O)N1CCCCC1 (stereo not given)	-4%	11%	16µM*	-32%	-2%	-1%
COc1ccc(-c2nnc3sc(C(C)N4C(=O)c5ccccc5C4=O)nn23)cc1 (stereo not given)	-8%	0%	u	18µM*	-21%	-6%
Cc1nc(CC(=O)Nc2cccc(C)c2C)cs1	8%	26%	2%[59 µM]	-17%	x	0%
CCSC1=C(C#N)C(c2ccc3c(c2)OCO3)C2=C(CCCC2=O)N1 (stereo not given)	0%	28%	-32%	5%	x	u
Cn1c2c(c(=O)n(C)c1=O)C(c1ccccc1F)C(C#N)=C(N)O2 (stereo not given)	0%	54%	16µM*	-13%	1%	-6%
Cc1ccccc1SCC(=O)OCC(=O)Nc1ccc(N(C)C)cc1	18%	u	13µM*	45µM*	u	40µM*
O=c1c(/C=N/N2CCOCC2)c(C(F)(F)F)[nH]n1-c1ccccc1	30%	0%	40µM*	-21%	7%	-35%
Cc1cccc(NC(=O)c2sc3nc4c(cc3c2N)CN(C(C)C)CC4)c1	3%	-19%	14µM*	50µM*	x	u
CSc1nc(C)cc(Nc2c(C)cc(C)cc2C)n1	4%	47%	-4%[59 µM]	0%	x	-8%
Cc1ccc(C)c(NC(=O)CN(C)C(=O)c2ccc(-c3ccc(Cl)cc3)o2)c1	-4%	21%	-8%[2.33 µM]	-29%	-5%	5%
CCCCc1ccc(-n2nc3cc(C)c(NC(=O)c4ccc(C#N)cc4F)cc3n2)cc1	-4%	30%	u	1%	x	-18%
CCc1cccc2c(C(=O)COC(=O)/C=C/c3ccc(O)c(OC)c3)c[nH]c12	-2%	2%	45µM*	-32%	-14%	-10%
C=Cc1ccc(Cn2c(=O)n(-c3ccc(C)cc3)c(=O)c3c2c2cc(OC)ccc2n3C)cc1	-2%	42%	u	1%	x	-21%
CCn1c(SCC(=O)Nc2c(C)cccc2C)nnc1-c1nonc1NC(C)=O	-12%	50%	19%[59 µM]	2%	x	-22%
CC(C)CC(=O)NC1(C(F)(F)F)C(=O)Nc2c1c(=O)[nH]c(=O)n2-c1ccccc1 (stereo not given)	-5%	82%	22%[59 µM]	-1%	x	-1%
COc1cccc(Nc2nc(Nc3ccc(Cl)c(C(=O)O)c3)nc(C)c2[N+](=O)[O-])c1	26%	-5%	u	u	-2%	50µM*
COc1cccc(C2C3(C#N)C(N)=NC(OC)(OC)C23C#N)c1 (stereo not given)	-9%	19%	20%	-4%	1%	0%[57.1 µM]
